Measured values as given in PubChem BioAssay (Tox21).
Inconclusive results are not listed. Entries that show only a call come without a potency. Unmarked numbers belong to inactive results. Calls of active or inactive are those of the source. Unless noted, calls follow the shape of the dose curve; as a rule, active = well fitted curve in the direction sought with a large enough effect in the repeat runs; inconclusive = weak or mixed curves; inactive = no such curve, though single readings can be large; an effect the other way counts as inactive or inconclusive.

What was measured:
[1] = qHTS assay to identify aromatase inhibitors - cell viability counter screen (AID 743084);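 also: cells stimulated with testosterone during compound exposure; nearly all actives have a fitted effect of over 55% in size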
[2] = molecular target: Aryl hydrocarbon receptor (Homo sapiens) (UniProt P35869); assay: qHTS assay to identify small molecule that activate the aryl hydrocarbon receptor (AhR) signaling pathway (AID 743085);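 also: HG2L7.5c1 human HepG2 liver cells with stably integrated DRE-driven firefly reporter; series mostly up to about 70 µM; nearly all actives have a fitted effect of over 15% in size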
Method in brief: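 A multiplexed format paired cell viability (CellTiter-Fluor fluorescence) with AhR-dependent luciferase output (ONE-Glo luminescence) in the same wells of HepG2 DRE-luc cells after 24 h compound exposure at 37C.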

[3] = qHTS assay to identify small molecule that activate the aryl hydrocarbon receptor (AhR) signaling pathway - cell viability counter screen (AID 743086);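 also: HepG2 liver cells carrying the AhR DRE luciferase reporter; series mostly up to about 70 µM; nearly all actives have a fitted effect of over 45% in size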
Method in brief: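 Cytotoxicity counter screen: CellTiter-Fluor signal (30 min, 37 C) in 4000 HepG2 cells/well carrying the DRE-luciferase reporter, following 24 h compound exposure at 37 C.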

[4] = molecular target: Peroxisome proliferator-activated receptor gamma (Homo sapiens) (UniProt P37231); assay: qHTS assay to identify small molecule agonists of the peroxisome proliferator-activated receptor gamma (PPARg) signaling pathway (AID 743094; active = well fitted activation curve with a large enough effect in the signal ratio in the repeat runs, not every such curve was filed as active; the % refers to the signal ratio)
Method in brief: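 Reporter activation was scored by fluorescence of cleaved LiveBLAzer B/G substrate (1 h, room temperature) in PPARg-bla HEK293H cells previously treated 17 h at 37C with DMSO-dissolved compounds.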

[5] = molecular target: Peroxisome proliferator-activated receptor gamma (Homo sapiens) (UniProt P37231); assay: qHTS assay to identify small molecule antagonists of the peroxisome proliferator-activated receptor gamma (PPARg) signaling pathway (AID 743191; calls by dose curve; also: series mostly up to about 63 µM; nearly all actives have a fitted effect of over 30% in size)
Method in brief: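 Beta-lactamase reporter under UAS control in HEK293H PPARg-bla cells; compound treatment 17 h at 37C. Read-out: fluorescence intensity after 1 h room-temperature incubation with LiveBLAzer B/G FRET substrate.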

[6] = qHTS assay to identify small molecule antagonists of the peroxisome proliferator-activated receptor gamma (PPARg) signaling pathway - cell viability counter screen (AID 743194); also: nearly all actives have a fitted effect of over 55% in size
Method in brief: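 Viability was measured as CellTiter-Glo luminescence in GeneBLAzer PPARg UAS-bla HEK293H cells. These cells had been exposed 17 h at 37 C to compounds together with rosiglitazone at 50 nM final, with the beta-lactamase readout taken in the same wells.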

[7] = qHTS assay for small molecule agonists of the antioxidant response element (ARE) signaling pathway (AID 743202; active = well fitted activation curve with a large enough effect in the signal ratio in the repeat runs, not every such curve was filed as active; the % refers to the signal ratio; also: potency is read from the fitted curve at half-maximal effect)
Method in brief: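 Beta-lactamase reporter activity, read as fluorescence intensity, reflects ARE/Nrf2 pathway induction in HepG2 cells after 16 h compound exposure at 37 C; substrate loading was 2 h at room temperature.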

[8] = qHTS assay for small molecule agonists of the antioxidant response element (ARE) signaling pathway - cell viability counter screen (AID 743203; calls by dose curve; also: nearly all actives have a fitted effect of over 55% in size)
Method in brief: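 Viability counter screen: stably transfected ARE-bla HepG2 line, 16 hrs compound exposure at 37C/5% CO2, ATP-based CellTiter-Glo luminescence measured in the reporter wells.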

[9] = qHTS assay for small molecule activators of the heat shock response signaling pathway - cell viability counter screen (AID 743209); also: nearly all actives have a fitted effect of over 50% in size
Method in brief: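 Viability of HSE-bla HeLa cells is measured with CellTiter-Glo in the wells already used for the reporter read. Compound exposure lasts 5 h at 37 C, and luminescence is read after 30 min at room temperature.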

[10] = qHTS assay for small molecule activators of the heat shock response signaling pathway (AID 743210; active = well fitted activation curve with a large enough effect in the signal ratio in the repeat runs, with a control signal flat, not every such curve was filed as active; the % refers to the signal ratio;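 also: HeLa cells with beta-lactamase reporter driven by heat shock elements; series mostly up to about 63 µM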)
Method in brief: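 Fluorescence from a cleaved B/G FRET substrate (2.5 h, room temp) reports HSE-driven beta-lactamase in HeLa cells treated 5 h at 37 C with DMSO-dissolved compounds.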

[11] = qHTS assay to identify small molecule agonists of the peroxisome proliferator-activated receptor delta (PPARd) signaling pathway - cell viability counter screen (AID 743211); also: nearly all actives have a fitted effect of over 55% in size
Method in brief: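 Tox21 library compounds, delivered in DMSO, were incubated 17 h with PPARd-bla HEK293H cells; cytotoxicity was taken from CellTiter-Glo luminescence read 30 min after reagent addition.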

[12] = qHTS assay to identify small molecule antagonists of the peroxisome proliferator-activated receptor delta (PPARd) signaling pathway - cell viability counter screen (AID 743213); also: nearly all actives have a fitted effect of over 50% in size
Method in brief: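 In this counter screen, HEK293H cells carrying a UAS-beta-lactamase reporter are co-treated with test compounds and 300 nM L165041 (final) for 17 h at 37 C; cell viability is quantified by CellTiter-Glo luminescence.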

[13] = molecular target: Bile acid receptor (Homo sapiens) (UniProt Q96RI1); assay: qHTS assay to identify small molecule antagonists of the farnesoid-X-receptor (FXR) signaling pathway (AID 743217; active = well fitted inhibition curve with a large enough effect in the signal ratio in the repeat runs, not every such curve was filed as active; the % refers to the signal ratio)
Method in brief: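 Screen of the Tox21 10K library in quantitative HTS format using FXR-UAS-bla HEK 293T reporter cells. Agonist chenodeoxycholic acid, 50 uM final, added with compounds; 16 h incubation at 37 °C; beta-lactamase FRET fluorescence measured.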

[14] = molecular target: Bile acid receptor (Homo sapiens) (UniProt Q96RI1); assay: qHTS assay to identify small molecule agonists of the farnesoid-X-receptor (FXR) signaling pathway (AID 743220; active = well fitted activation curve with a large enough effect in the signal ratio in the repeat runs, not every such curve was filed as active; the % refers to the signal ratio)
Method in brief: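 FXR-UAS-bla HEK 293T cells carrying a UAS-driven beta-lactamase reporter were plated for 5 h at 37C/5% CO2, then exposed to DMSO-dissolved Tox21 10K compounds for 16 h at 37C. A LiveBLAzer B/G FRET substrate was loaded for 2 h at room temperature before fluorescence reading.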

[15] = molecular target: Vitamin D3 receptor (Homo sapiens) (UniProt P11473); assay: qHTS assay to identify small molecule agonists of the vitamin D receptor (VDR) signaling pathway (AID 743222; calls by dose curve)
Method in brief: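 Fluorescence from cleaved LiveBLAzer B/G FRET substrate served as readout. VDR-bla cells had been treated 16 h at 37C with test compounds in DMSO, following a 4 h settling period, and substrate was loaded for 2 h at RT.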

[16] = molecular target: Vitamin D3 receptor (Homo sapiens) (UniProt P11473); assay: qHTS assay to identify small molecule antagonists of the vitamin D receptor (VDR) signaling pathway (AID 743223; active = well fitted inhibition curve with a large enough effect in the signal ratio in the repeat runs, not every such curve was filed as active; the % refers to the signal ratio)
Method in brief: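 Quantitative HTS in VDR-bla reporter cells stimulated with 1alpha,25-dihydroxyvitamin D3, 3 nM final. Compound exposure 16 h, 37C, 5% CO2. Read-out: beta-lactamase FRET substrate fluorescence, 2 h RT.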

[17] = molecular target: Peroxisome proliferator-activated receptor delta (Homo sapiens) (UniProt Q03181); assay: qHTS assay to identify small molecule agonists of the peroxisome proliferator-activated receptor delta (PPARd) signaling pathway (AID 743212; calls by dose curve;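 also: HEK293H cells with PPARd UAS beta-lactamase reporter GeneBLAzer system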)
Method in brief: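 Steps: seed PPARd-bla HEK293H cells; incubate 5 h, 37 C, 5% CO2; add compounds in DMSO; incubate, 37 C; add LiveBLAzer B/G FRET substrate; hold 2 h at room temperature; measure fluorescence.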

[18] = qHTS assay to identify small molecule agonists of the farnesoid-X-receptor (FXR) signaling pathway - cell viability counter screen (AID 743218); also: nearly all actives have a fitted effect of over 45% in size
Method in brief: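 Viability of FXR-bla HEK 293T cells is measured by ATP-based CellTiter-Glo luminescence following 16 h compound treatment at 37 C and a prior 2 h room-temperature beta-lactamase substrate step.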

[19] = qHTS assay to identify small molecule antagonists of the farnesoid-X-receptor (FXR) signaling pathway - cell viability counter screen (AID 743221; active = well fitted cell-killing curve with a large enough effect in the repeat runs, not every such curve was filed as active; also: nearly all actives have a fitted effect of over 50% in size)
Method in brief: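 Cytotoxicity is taken from ATP luminescence (CellTiter-Glo, 30 min, room temperature) in FXR-bla HEK 293T cells previously incubated 16 h at 37 C with compound and chenodeoxycholic acid at 50 uM final.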

[20] = molecular target: Peroxisome proliferator-activated receptor delta (Homo sapiens) (UniProt Q03181); assay: qHTS assay to identify small molecule antagonists of the peroxisome proliferator-activated receptor delta (PPARd) signaling pathway (AID 743215; active = well fitted inhibition curve with a large enough effect in the signal ratio in the repeat runs, not every such curve was filed as active; the % refers to the signal ratio;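 also: cells stimulated with agonist L165041 at 300 nM final during compound exposure; series mostly up to about 62 µM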)
Method in brief: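 Plated HEK293H PPARd-bla cells rested 5 h at 37 C and 5% CO2. Compound, then agonist L165041 at 300 nM final, was added; 17 h at 37 C followed. Substrate loading, 2 h room temperature, fluorescence measured.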

Chain of Bile acid receptor (Homo sapiens) (Q96RI1 whole entry, looked up): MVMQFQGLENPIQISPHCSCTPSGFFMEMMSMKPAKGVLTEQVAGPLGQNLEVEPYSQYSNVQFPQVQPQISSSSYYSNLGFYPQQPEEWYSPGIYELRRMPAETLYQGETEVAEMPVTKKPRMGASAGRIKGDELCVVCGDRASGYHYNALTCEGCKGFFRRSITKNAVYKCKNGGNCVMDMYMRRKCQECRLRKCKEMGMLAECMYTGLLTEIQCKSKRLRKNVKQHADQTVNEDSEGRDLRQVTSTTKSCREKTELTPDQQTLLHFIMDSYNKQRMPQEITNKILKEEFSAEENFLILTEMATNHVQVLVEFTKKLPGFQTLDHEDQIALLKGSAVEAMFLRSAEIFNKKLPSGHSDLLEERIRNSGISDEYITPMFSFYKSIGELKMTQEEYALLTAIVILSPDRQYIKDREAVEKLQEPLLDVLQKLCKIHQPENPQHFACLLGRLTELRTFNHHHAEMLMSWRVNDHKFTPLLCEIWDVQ
Chain of Vitamin D3 receptor (Homo sapiens) (P11473 whole entry, looked up): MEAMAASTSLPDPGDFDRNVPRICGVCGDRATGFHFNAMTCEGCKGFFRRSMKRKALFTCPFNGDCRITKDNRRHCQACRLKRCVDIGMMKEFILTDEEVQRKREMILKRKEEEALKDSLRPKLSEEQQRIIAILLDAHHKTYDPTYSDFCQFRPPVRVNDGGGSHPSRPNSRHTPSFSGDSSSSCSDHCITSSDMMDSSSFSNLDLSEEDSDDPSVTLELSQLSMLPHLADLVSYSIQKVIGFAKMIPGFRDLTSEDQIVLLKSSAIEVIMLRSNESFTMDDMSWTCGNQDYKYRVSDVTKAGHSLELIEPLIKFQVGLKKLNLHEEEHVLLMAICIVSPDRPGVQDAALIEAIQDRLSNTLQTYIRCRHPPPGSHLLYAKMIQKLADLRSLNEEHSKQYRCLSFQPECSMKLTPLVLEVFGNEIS
Chain of Aryl hydrocarbon receptor (Homo sapiens) (P35869 whole entry, looked up): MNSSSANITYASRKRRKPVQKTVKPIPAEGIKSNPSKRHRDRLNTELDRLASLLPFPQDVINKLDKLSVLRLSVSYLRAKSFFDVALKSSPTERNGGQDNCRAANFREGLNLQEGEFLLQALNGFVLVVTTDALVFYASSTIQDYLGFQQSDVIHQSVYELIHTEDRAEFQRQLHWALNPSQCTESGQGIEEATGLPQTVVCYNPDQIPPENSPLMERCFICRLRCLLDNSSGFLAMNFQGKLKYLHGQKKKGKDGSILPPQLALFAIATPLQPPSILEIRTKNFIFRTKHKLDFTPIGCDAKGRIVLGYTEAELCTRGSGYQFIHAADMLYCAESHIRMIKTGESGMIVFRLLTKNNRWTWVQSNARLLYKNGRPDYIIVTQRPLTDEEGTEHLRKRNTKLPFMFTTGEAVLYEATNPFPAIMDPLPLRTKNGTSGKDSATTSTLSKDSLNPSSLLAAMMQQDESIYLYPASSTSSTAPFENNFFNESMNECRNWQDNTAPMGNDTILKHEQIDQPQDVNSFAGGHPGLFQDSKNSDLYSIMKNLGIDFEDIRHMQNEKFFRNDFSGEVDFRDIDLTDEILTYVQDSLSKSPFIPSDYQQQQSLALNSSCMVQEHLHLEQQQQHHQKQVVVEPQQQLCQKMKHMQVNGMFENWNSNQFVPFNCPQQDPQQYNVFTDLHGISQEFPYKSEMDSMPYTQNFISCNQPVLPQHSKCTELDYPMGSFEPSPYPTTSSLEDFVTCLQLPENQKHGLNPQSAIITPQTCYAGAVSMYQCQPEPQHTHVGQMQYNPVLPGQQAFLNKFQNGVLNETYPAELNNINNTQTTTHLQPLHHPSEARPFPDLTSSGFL
Chain of Peroxisome proliferator-activated receptor gamma (Homo sapiens) (P37231 whole entry, looked up): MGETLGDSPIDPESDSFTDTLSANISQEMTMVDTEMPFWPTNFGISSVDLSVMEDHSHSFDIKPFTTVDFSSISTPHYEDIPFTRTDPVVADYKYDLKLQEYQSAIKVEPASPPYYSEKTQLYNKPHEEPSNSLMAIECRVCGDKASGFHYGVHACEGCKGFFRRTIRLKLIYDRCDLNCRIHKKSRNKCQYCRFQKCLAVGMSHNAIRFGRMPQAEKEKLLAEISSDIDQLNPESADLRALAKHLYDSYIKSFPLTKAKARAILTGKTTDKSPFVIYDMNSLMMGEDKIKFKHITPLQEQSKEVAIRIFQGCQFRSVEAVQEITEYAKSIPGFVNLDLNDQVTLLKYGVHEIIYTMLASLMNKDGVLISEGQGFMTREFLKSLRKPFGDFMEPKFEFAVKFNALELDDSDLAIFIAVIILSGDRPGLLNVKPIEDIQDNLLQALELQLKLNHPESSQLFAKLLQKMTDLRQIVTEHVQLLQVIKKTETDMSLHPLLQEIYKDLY
Chain of Peroxisome proliferator-activated receptor delta (Homo sapiens) (Q03181 whole entry, looked up): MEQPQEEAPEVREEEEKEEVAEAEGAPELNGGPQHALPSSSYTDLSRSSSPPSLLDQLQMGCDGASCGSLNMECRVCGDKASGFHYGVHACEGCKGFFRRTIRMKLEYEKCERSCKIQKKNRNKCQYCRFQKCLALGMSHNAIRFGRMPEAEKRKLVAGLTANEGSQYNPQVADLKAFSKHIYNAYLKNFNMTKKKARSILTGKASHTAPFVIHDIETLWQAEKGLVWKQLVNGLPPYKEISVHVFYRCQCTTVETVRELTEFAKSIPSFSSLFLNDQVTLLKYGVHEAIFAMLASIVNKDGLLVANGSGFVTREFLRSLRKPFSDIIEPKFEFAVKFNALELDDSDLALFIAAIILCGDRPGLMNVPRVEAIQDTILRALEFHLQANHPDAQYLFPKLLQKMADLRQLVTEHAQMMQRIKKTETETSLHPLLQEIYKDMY

In the case of `NC(=O)c1ccccc1`, the Potency [1] is reported as “inactive”, the Potency [2] is reported as “inactive” and the Potency [3] is reported as “inactive”. For the same compound, the Potency [4] was “inactive”, the Potency [5] was “inactive” and the Potency [6] was “inactive”. For the same compound, the Potency [7] was “inactive”, the Potency [8] was “inactive” and the outcome [9] was “inactive”. For the same compound, the outcome [10] was “inactive”, the Potency [11] was “inactive” and the Potency [12] was “inactive”. For the same compound, the outcome [13] was “inactive”, the outcome [14] was “inactive” and the outcome [15] was “inactive”. The outcome [16] was “inactive”.

With `CCCCCCCCCCCC(=O)OCC` the Potency [1] was “inactive”, the Potency [2] was “inactive” and the Potency [3] was “inactive”. For the same compound, the Potency [4] was “inactive”, the Potency [5] was “inactive” and the Potency [6] was “inactive”. For the same compound, the Potency [7] was “inactive”, the Potency [8] was “inactive” and the outcome [9] was “inactive”. For the same compound, the outcome [10] was “inactive”, the Potency [11] was “inactive” and the Potency [17] was “inactive”. For the same compound, the Potency [12] was “inactive”, the Potency [18] was “inactive” and the Potency [19] was “inactive”. For the same compound, the outcome [15] was “inactive” and the outcome [16] was “inactive”.

For `CC(C)(C)c1ccc(CCC=O)cc1`, the Potency [1] was “inactive”, the Potency [2] was “inactive” and the Potency [3] was “inactive”. For the same compound, the Potency [4] was “inactive”, the Potency [5] was “inactive” and the Potency [6] was “inactive”. For the same compound, the Potency [7] was “inactive”, the Potency [8] was “inactive” and the outcome [9] was “inactive”. The outcome [10] was “inactive”, the Potency [11] was “inactive” and the Potency [17] was “inactive”. For the same compound, the Potency [12] was “inactive”, the outcome [20] was “inactive” and the outcome [13] was “inactive”. The outcome [14] was “inactive”, the Potency [19] was “inactive” and the outcome [15] was “inactive”.

In the case of `OCCc1ccncc1`, the Potency [1] is reported as “inactive”, the Potency [2] is reported as “inactive” and the Potency [3] is reported as “inactive”. For the same compound, the Potency [4] was “inactive”, the Potency [5] was “inactive” and the Potency [6] was “inactive”. The Potency [7] was “inactive”, the Potency [8] was “inactive” and the outcome [9] was “inactive”. For the same compound, the outcome [10] was “inactive”, the Potency [11] was “inactive” and the Potency [12] was “inactive”. For the same compound, the outcome [13] was “inactive”, the Potency [18] was “inactive” and the outcome [14] was “inactive”. The Potency [19] was “inactive”, the outcome [15] was “inactive” and the outcome [16] was “inactive”.

For `CCc1ccc(C(=O)C(C)CN2CCCCC2)cc1` (configuration not stated), the Potency [1] was “inactive”, the Potency [2] was “inactive” and the Potency [3] was “inactive”. For the same compound, the Potency [4] was “inactive”, the Potency [5] was “inactive” and the Potency [6] was “inactive”. The Potency [7] was 23.7 µM (active), the Potency [8] was “inactive” and the outcome [9] was “inactive”. For the same compound, the outcome [10] was “inactive”, the Potency [11] was “inactive” and the Potency [12] was “inactive”. For the same compound, the Potency [19] was “inactive” and the outcome [15] was “inactive”.

In the case of `C=CC(=O)NC(C)(C)C`, the Potency [1] is reported as “inactive”, the Potency [2] is reported as “inactive” and the Potency [3] is reported as “inactive”. For the same compound, the Potency [4] was “inactive”, the Potency [5] was “inactive” and the Potency [6] was “inactive”. For the same compound, the Potency [7] was “inactive”, the Potency [8] was “inactive” and the outcome [9] was “inactive”. The outcome [10] was “inactive”, the Potency [12] was “inactive” and the outcome [13] was “inactive”. For the same compound, the outcome [14] was “inactive”, the Potency [19] was “inactive” and the outcome [15] was “inactive”. For the same compound, the outcome [16] was “inactive”.

With `C[C@@H](O)[C@H]1C(=O)N2C(C(=O)O)=C(S[C@@H]3CN[C@H](CNS(N)(=O)=O)C3)[C@H](C)[C@H]12` the Potency [1] was “inactive”, the Potency [2] was “inactive” and the Potency [3] was “inactive”. For the same compound, the Potency [4] was “inactive”, the Potency [5] was “inactive” and the Potency [6] was “inactive”. For the same compound, the Potency [7] was “inactive”, the Potency [8] was “inactive” and the outcome [9] was “inactive”. The outcome [10] was “inactive”, the Potency [11] was “inactive” and the Potency [17] was “inactive”. For the same compound, the Potency [12] was “inactive”, the outcome [20] was “inactive” and the outcome [13] was “inactive”. The outcome [14] was “inactive” and the Potency [19] was “inactive”.

In the case of `O=Cc1ccc([N+](=O)[O-])cc1`, the Potency [1] is reported as “inactive”, the Potency [2] is reported as “inactive” and the Potency [3] is reported as “inactive”. The Potency [4] was “inactive”, the Potency [5] was “inactive” and the Potency [6] was “inactive”. The Potency [7] was “inactive”, the Potency [8] was “inactive” and the outcome [9] was “inactive”. For the same compound, the outcome [10] was “inactive”, the Potency [17] was “inactive” and the Potency [12] was “inactive”. The Potency [18] was “inactive”, the Potency [19] was “inactive” and the outcome [15] was “inactive”. The outcome [16] was “inactive”.
